Screens from PubChem.
Rows were chosen to be rich in hits. Some 6.5% of all compounds tested hit in one or more screens of this group.
LASV entry inh: blocks Lassa virus binding to or entry into cells. hit rate 1.2% among 300,000. Potency, µM (highest dose often 37.9 µM), inactives show at the top dose activity change, negative = inhibition, most hits filed as inhibitors. AID 540256. Lassa virus pseudotype entry inhibition, cell reporter; calls by dose curve; tested in HEK293 cells; also: potency is read from the fitted curve at half-maximal effect; nearly all actives have a fitted effect of over 50% in size
MARV entry inh: blocks Marburg virus binding to or entry into cells. Marburg virus pseudotyped entry inhibition, cell reporter. Potency, µM (series often up to 37.8 µM), without a hit: at the top dose activity change, negative = inhibition, usual class: inhibitors. hit rate 1.8% among 300,000. AID 540276; calls by dose curve; tested in HEK293 cells; also: potency is read from the fitted curve at half-maximal effect
Vaccinia mCherry: vaccinia inhibition (mCherry reporter) | hit rate 0.63% among 310,000 | AID 720579 | Potency, µM (series often up to 36.5 µM), for the others: top-dose activity change, negative = inhibition, usual class: inhibitors | Vaccinia virus mCherry reporter infection, fluorescence; calls by dose curve; tested in A549 cells; also: potency is read from the fitted curve at half-maximal effect; nearly all actives have a fitted effect of over 35% in size
VACV Venus inh: vaccinia inhibition (Venus reporter). hit rate 0.46% among 330,000. AID 720580. Vaccinia virus Venus reporter expression, fluorescence. Potency, µM (series often up to 36.5 µM), for inactives: at the highest dose activity change, negative = inhibition, hits mostly inhibitors; calls by dose curve; tested in A549 cells; also: potency is read from the fitted curve at half-maximal effect; nearly all actives have a fitted effect of over 30% in size
HCMV inh: human cytomegalovirus inhibition | HFF cells, HCMV-luciferase reporter, 72 h; hits give low values | activity change, negative = inhibition, % at 57.5 µM | hit rate 4.5% among 410,000 | AID 1259415; in the data active = activity change below about -60%; inconclusive = no clear call, values can overlap the other calls; inactive = above about -39%
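Two-dose cell screen: HFF monolayers treated with compounds and infected with luciferase-expressing HCMV at 1 PFU/cell, 72 h at 37C, then lysed for luciferase measurement.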
FMDV antiviral: blocks foot and mouth disease virus; hit rate 1.2% among 410,000; Potency, µM (top dose mostly 57.9 µM), for the others: at the top dose activity change, negative = inhibition, hits mostly inhibitors; FMDV antiviral cell-based qHTS; calls by dose curve; tested in HEK293T cells; also: read-out not given here; potency is read from the fitted curve at half-maximal effect; nearly all actives have a fitted effect of over 45% in size
An asterisk follows results filed as active; i = inactive; ? = inconclusive; nt = no result shown; [ ] = dose if it differs, or a comment. % is scaled to controls: 0 for no effect and ±100 for the full control effect.

SMILES	LASV entry inh	MARV entry inh	Vaccinia mCherry	VACV Venus inh	HCMV inh	FMDV antiviral
N=c1c2c(-c3ccccc3)c(-c3ccccc3)n(Cc3ccco3)c2ncn1CCCO	?	5.62µM*	-7.3%	-7.8%	-32.2	?
CCOC(=O)c1cccc(NC(=O)N2CC=C(c3c[nH]c4ccccc34)CC2)c1	?	nt	-8.2%	-1.9%	0.0	-8.3%
O=C(Nc1ccc2snnc2c1)Nc1cccc2ccccc12	?	?	?	?	-88.5*	20.6%
CC(C)(C)C1CCC(OCC(O)CN2CCN(c3ccccn3)CC2)CC1 (stereo unspecified)	?	?	-20.4%	-23.3%	-69.2*	?
Cn1c(CS(=O)Cc2c(Cl)cccc2Cl)nnc1SCc1c(Cl)cccc1Cl (stereo unspecified)	-5.7%	?	nt	nt	-12.5	-3.9%
CCOc1ccc(NC(=O)c2c(Nc3ccc(OC)cc3OC)sc(C(=O)c3ccc(Cl)cc3)c2N)cc1	-5.3%[46.1 µM]	nt	i	-20.5%	-8.8	-8.8%
CCOC(=O)N/N=C1\C[C@@H](O)[C@@H](O)[C@@H]2[C@@H]3C(=O)N(C4CCCCC4)C(=O)[C@@H]3CC[C@H]12	nt	-24.9%[14.2 µM]	nt	nt	nt	nt
CC1(C)CC(=O)C(N=Nc2ccc3ncsc3c2)=C(O)C1	?	11.2%	-10.0%	-5.4%	-2.8	40.5%
CN1C(=O)[C@@]2(O[C@H]3[C@H]4C=C[C@@H]([C@H]5C(=O)N(Cc6ccccc6)C(=O)[C@@H]45)N3C3=C2C(=O)CC3)c2ccccc21	nt	nt	nt	nt	96.6	nt
COC(=O)[C@]1(C#N)[C@H](C)C(=O)N(Cc2ccccc2)[C@@H]1/C=C/c1ccccc1	nt	nt	nt	nt	-9.6	nt
Cc1nc2c(OCc3ccc(C#N)cc3)cccn2c1N(C)Cc1cccs1	nt	nt	i	-12.6%	-12.4	28.2µM*
CCCCOC(=O)c1ccc(NC(=O)CSc2nc3c(c(=O)[nH]2)CCCC3)cc1	-16.1%[46.1 µM]	8.7%[46.1 µM]	7.4%	6.6%	-7.1	-14.0%
C/C=C/COC(=O)c1[nH]c2c(c1C)C(=O)CC(c1ccco1)C2 (stereo unspecified)	?	?	?	?	-65.3*	-5.2%
CC(=O)c1ccc2noc(-c3ccc(Cl)cc3)c2c1	4.2%[46.1 µM]	-14.4%[46.1 µM]	-11.8%	-1.8%	-61.8*	-21.4%
O=C1/C(=C/c2cccnc2)CCC/C1=C\c1cccnc1	7.08µM*	?	?	?	-101.3*	?
O=C1c2ccccc2C(=O)c2cc(N3CCCCC3)ccc21	3.16µM*	3.98µM*	-14.2%	87.8%	-17.9	10µM*
O=C1c2[nH]nc(-c3ccccc3)c2C(c2ccccc2)N1c1cccc(C(F)(F)F)c1 (stereo unspecified)	?	nt	-18.3%	?	-108.1*	?
COc1ccc(C2=NN(C(=O)COC(=O)c3ccc(S(C)(=O)=O)c([N+](=O)[O-])c3)C(c3ccco3)C2)cc1 (stereo unspecified)	?	?	11.2µM*	?	42.0	25.1µM*
O=C(/C=C/c1ccccc1)NCCN1CCOCC1	14.6%	?	i	-9.6%	-8.7	-4.6%
COc1ccc(NC(=S)NCCC(c2ccccc2)c2ccccc2)c(OC)c1	?	?	?	?	-60.4*	-14.5%
Cn1nc(C(=O)OCc2ccc(F)cc2)c2ccccc2c1=O	9.0%	-24.0%[46.1 µM]	i	-19.4%	-23.4	0.0%
Cc1[nH]c2ccccc2c1C(=O)CNc1ccc(Br)cc1	nt	nt	-14.5%	-14.3%	nt	nt
Clc1ccc2c(NCCNC3CCCCC3)ccnc2c1	?	1.58µM*	-12.8%	?	-83.6*	-19.9%
O=C(NCCCN1CCCC1)c1ccc2c(Cl)c3c(nc2c1)CCCC3	?	5.62µM*	-17.4%	?	-73.3*	?
Cc1ccc2[nH]c(=O)c(CN(CC3CCCO3)C(=S)Nc3ccccc3)cc2c1 (stereo unspecified)	?	?	-29.8%	?	-77.8*	?
SMILES	LASV entry inh	MARV entry inh	Vaccinia mCherry	VACV Venus inh	HCMV inh	FMDV antiviral
CC(C)NC1CCC(Nc2ccnc3cc(Cl)ccc23)CC1 (stereo unspecified)	?	2.82µM*	-7.2%	-21.3%	?	-31.6%
CCCC[C@H]1CN2[C@H](c3ccc(Br)cc3)[C@H](C)CC[C@H]2C(=O)O1	nt	1.8%[14.2 µM]	nt	nt	nt	nt
COc1ccc(Nc2c3c(nc4ccccc24)CCCC3)cc1OC	-24.4%	8.91µM*	?	-7.8%	8.2	-24.6%
NCC[C@H]1CCC[C@H](CCN)N1	nt	-3.7%	nt	nt	nt	nt
CCCCc1c(-c2ccccc2OC)ncn1CCc1cccc(OC)c1	nt	nt	-16.3%	-19.9%	-24.6	22.4µM*
N/C(Cc1ccc([N+](=O)[O-])cc1)=N\OC(=O)c1ccc([N+](=O)[O-])cc1	-0.8%	5.4%	-8.2%	-12.9%	-7.3	3.8%
S=C(NCc1ccccc1)NNc1nc2ccccc2[nH]1	?	?	-15.8%	-20.3%	-70.1*	-4.2%
COCc1ccc(CN2CCOc3c(cc(-c4ccc(SC)cc4)cc3OC)C2)o1	nt	nt	-7.7%	1.2%	nt	-3.4%
CC1=C(c2ccc(C(C)C)cc2)S(=O)(=O)N=C1N1CCN(c2ccc(F)cc2)CC1	-1.5%[46.1 µM]	-0.2%[46.1 µM]	?	?	-27.1	-7.7%
Cc1cc(Nc2cccc(C(F)(F)F)c2)nc2ccc(NC(=O)c3cccnc3)cc12	?	nt	10µM*	11.2µM*	-107.3*	28.2µM*
CC(C)NC(=NCc1ccc(Cl)cc1Cl)Nc1ccccc1	nt	nt	nt	nt	-101.0*	-29.9%
COc1cc(/C=C/C(=O)C2C(=O)C=C(C)OC2=O)cc(OC)c1O (stereo unspecified)	-28.7%	0.9%	58.0%	81.8%	-90.2*	17.8µM*
CON(C)C(=O)/C=C/[C@H](CC1CCCC1)NC(=O)C(F)(F)F	nt	nt	nt	nt	-9.6	nt
COc1ccc(CCNC(=O)C(=O)NCC2OCCN2S(=O)(=O)c2ccccc2)cc1OC (stereo unspecified)	nt	nt	-13.6%	-19.5%	-27.1	-20.9%
O=C(CCCN1C(=O)C(c2ccccc2)Oc2cccnc21)Nc1ccc(Br)cc1F (stereo unspecified)	-20.3%[46.1 µM]	nt	-6.2%	0.0%	-104.9*	-20.3%
Cc1ccc(S(=O)(=O)Nc2cc(Cl)c(O)cc2C)cc1	-11.9%	?	nt	nt	-69.9*	-28.1%
Cc1ccc(C=CC2=C[C@]3(C)C[C@]2(C)[C@H](c2ccc(C)cc2)CC3=O)cc1	nt	-3.6%[14.2 µM]	nt	nt	nt	nt
Cc1ccc(N=C2NC(=O)CC(C(=O)Nc3cc(C(F)(F)F)ccc3Cl)S2)cc1 (stereo unspecified)	-10.5%[46.1 µM]	-21.1%[46.1 µM]	0.2%	-2.3%	6.6	-27.8%
CC(C)(C)c1ccc(/C=N/NC(=O)Cc2c[nH]c3ccccc23)cc1	?	14.6µM*	nt	nt	51.8	-10.3%
O=C1C2CCCN2C(c2ccccc2)N1c1ccc(Cl)cc1 (stereo unspecified)	?	?	nt	nt	-96.6*	6.1%
Fc1cccc(Oc2ccc3c(-c4ccccc4F)noc3n2)c1	nt	nt	nt	nt	-24.6	nt
Cc1ccccc1CN(C)CCS(=O)(=O)c1cc(Cl)ccc1Cl	14.1%[46.1 µM]	-24.8%[46.1 µM]	5.01µM*	?	-29.4	-16.1%
CCSc1nc2ccccc2n1Cc1ccccc1F	0.3%	15.1%	nt	nt	1.8	-22.7%
COc1cccc2c1C(=O)C=C(C)C2=O	11.2µM*	11.2µM*	9.0%	315.5%	-33.4	?
COC(=O)c1cc2oc3ccccc3c2n1Cc1c(F)cccc1Cl	nt	-3.6%[46.1 µM]	-14.6%	-16.9%	47.8	-15.9%
